Source: PubChem
Only some compounds are listed: those with a hit (about 8.9% of all), similar ones and a draw of the others.
DRD3 agonist: agonists of human D3 dopamine receptor; max activation, %; AID 652048; D3R DiscoveRx beta-arrestin cells, luminescence, 90 min; P35462; 410,000 compounds, 0.58% hits; in the data active = max activation above about 30%; note: 0% is about no effect
Target sequence (P35462 whole entry, looked up): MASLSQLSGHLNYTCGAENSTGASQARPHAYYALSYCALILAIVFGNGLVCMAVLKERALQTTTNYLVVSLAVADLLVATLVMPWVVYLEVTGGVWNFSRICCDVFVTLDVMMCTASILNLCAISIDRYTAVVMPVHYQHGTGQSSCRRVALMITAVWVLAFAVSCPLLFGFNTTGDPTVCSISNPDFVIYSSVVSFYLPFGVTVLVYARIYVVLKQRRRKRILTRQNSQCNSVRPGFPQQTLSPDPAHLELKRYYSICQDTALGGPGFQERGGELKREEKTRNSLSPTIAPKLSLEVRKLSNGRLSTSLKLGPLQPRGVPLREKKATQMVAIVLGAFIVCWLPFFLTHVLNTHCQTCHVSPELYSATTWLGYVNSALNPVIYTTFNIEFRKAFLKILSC
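Agonist-mode cell screen: cells plated at 1500/well and incubated overnight at 37 °C, then exposed to library compounds for 90 min at 37 °C. Detection reagent was added for 30–60 min at room temperature, and luminescence was read.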
KB-V1 MDR tox: kills drug-selected multidrug resistant KB-V1 cells. KB-V1 MDR cells viability, CellTiter-Glo, 72 h. Potency, µM (doses to about 46.1 µM), actives largely listed as cytotoxic. 400,000 compounds, 3.4% hits. AID 1347076; note: potency is the fitted concentration of half-maximal effect; % is set by controls: 0 for no effect and ±100 for the full control effect; nearly all actives have a fitted effect of over 60% in size
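KB-V1 MDR subline cells in DMEM (phenol-red free, 10% FBS) exposed to compounds in qHTS concentration series for 72 h at 37 degrees C. Viability read by CellTiter-Glo luminescence; concentration-effect curves fitted after normalization and correction.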
D3 antag: blocks the human D3 dopamine receptor; P35462; D3R cells, DiscoveRx beta-arrestin luminescence, antagonist mode; stronger effect = lower value; max response, negative = inhibition, %; 360,000 compounds, 2.5% hits; in the data active = max response below about -50%; inconclusive = no clear call, values can overlap the other calls; note: % is set by controls: 0 for no effect and ±100 for the full control effect
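Cells expressing the human receptor were seeded at 1500 cells/well, incubated overnight at 37 degrees C in 5% CO2, then exposed to library compounds with dopamine controls for 90 minutes at 37 degrees C before luminescent detection.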
MCF10A rereplic: DNA re-replication induction in MCF 10a cells. AID 624296. 350,000 compounds, 2.9% hits. MCF 10A DNA re-replication, Hoechst nuclear intensity, 48 h. Potency, µM (doses to about 46.1 µM), for the others: at the highest dose activity, positive = re-replication, hits mostly activators; note: potency is the fitted concentration of half-maximal effect; % of control where 0% means no effect; nearly all actives have a fitted effect of over 50% in size
KB-3-1 cytotox: KB-3-1 parental cell cytotoxicity | KB-3-1 viability, CellTiter-Glo ATP luminescence, 72 h | 400,000 compounds, 1.4% hits | Potency, µM (top dose mostly 46.1 µM), actives largely listed as cytotoxic; note: potency is the fitted concentration of half-maximal effect; % is set by controls: 0 for no effect and ±100 for the full control effect; nearly all actives have a fitted effect of over 60% in size
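Cytotoxicity measured as CellTiter-Glo luminescence after 72 h at 37 C. Compound titrations were pinned onto drug-naive KB-3-1 parental adenocarcinoma cells grown in DMEM with 10% FBS, and normalized data fitted to concentration-response curves.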
SW480 rereplic: inducers of DNA re-replication in SW480 colon cancer cells; SW480 DNA re-replication, Hoechst DNA content imaging, 48 h; Potency, µM (series often up to 46.1 µM), for inactives: top-dose re-replication activation, actives largely listed as activators; 340,000 compounds, 1.8% hits; AID 624297; note: potency is the fitted concentration of half-maximal effect; % of control where 0% means no effect; nearly all actives have a fitted effect of over 55% in size
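Image-based DNA-content assay: after two days of treatment, nuclei were labelled with the DNA dye Hoechst and imaged, and hits were compounds raising the count of nuclei showing high fluorescence intensity.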
Numbers without * were called inactive; i = inactive; ? = inconclusive; · = no result given; ! = repeats disagree. Unless noted, calls come from the whole dose curve; as a rule, active = well fitted curve in the direction sought with a large enough effect; inconclusive = small, poorly fitted or top-dose-only effect, or another doubt; inactive = no such curve, though single readings can be large; an effect the other way counts as inactive or inconclusive.

SMILES	DRD3 agonist	KB-V1 MDR tox	D3 antag	MCF10A rereplic	KB-3-1 cytotox	SW480 rereplic
O=C(c1ccc2c(c1)N(Cc1ccccc1)C(=O)c1ccccc1S2(=O)=O)N1CCN(c2ccccc2)CC1	-0.5	·	·	·	·	·
CCN(CC)CCNC(=O)c1ccc(Cn2c(SCc3ccccc3)nc3cccnc32)cc1	-14.3	i	·	·	?	·
CCOc1ccccc1NC(=O)NCc1noc2ccc(C)cc12	-3.3	i	·	·	i	·
O=c1/c(=C/c2ccc(O)c([N+](=O)[O-])c2)sc2nc3ccccc3n12	2.3	i	-7.8	10.4%	i	-18.1%
O=c1[nH]c2cc3c(cc2cc1C(c1nnnn1C1CCCC1)N1CCSCC1)OCCO3 (centres undefined)	-3.8	10.3µM*	?	8.1%	?	2.2%
Fc1ccc(-c2nc(-c3cccs3)c(-c3cccs3)[nH]2)cc1	-1.4	·	·	·	·	·
COc1ccc(NC(=O)C(C)Sc2cc(-c3ccccc3)nc(C)n2)cc1Cl (centres undefined)	0.3	·	·	·	·	·
Cc1nn2c(-c3cccc(NC(=O)c4ccc(Cl)cc4)c3)nnc2c2ccccc12	-10.1	·	·	·	·	·
Cc1c(C)n2c(SCC(=O)N3CCOCC3)nnc2[nH]c1=O	0.3	i	18.0	3.3%	i	0.1%
COc1cccc(CNC(=O)CSc2nc(=O)[nH]c3c2CCC3)c1	8.4	·	·	·	·	·
COc1cccc(-c2ccc3c(N)c(C(=O)c4ccc(F)cc4)sc3n2)c1	-2.3	i	·	·	i	·
COc1ccc(CCn2c(=N)c(C(=O)NCCN3CCOCC3)cc3c(=O)n4ccccc4nc32)cc1OC	5.0	i	6.5	5.4%	i	-7.8%
CC1CCC(NC(=O)C2c3ccccc3C(=O)N2Cc2cccs2)CC1 (centres undefined)	3.1	3.66µM*	4.6	-0.5%	i	1.3%
COc1ccc(/C=N/Nc2ncc(C(F)(F)F)cc2Cl)c(OC)c1OC	2.2	i	33.4	16.7%	i	-7.1%
Cc1ccc2nc(/C=C/c3ccc(N(C)C)cc3)ccc2c1	·	?	·	·	i	·
COc1ccc(-n2nc3ccc(N)cc3n2)cc1Cl	1.9	i	-4.3	?	i	20.6µM*
COc1ccc(NC(=O)C(c2ccc(C)cc2)N(C)C(=O)/C=C\c2ccc3c(c2)OCO3)cc1 (centres undefined)	-6.0	i	·	·	i	·
C[C@H](C[C@H](O)[C@H]1OC1(C)C)C1=C2C[C@H](O)C3[C@@]4(C)CCC(=O)C(C)(C)C4CC[C@]3(C)[C@@]2(C)CC1 (some centres undefined)	-5.7	3.66µM*	63.3	?	?	?
Clc1ccc(COc2cccc(CNCc3ccncc3)c2)cc1	40.3*	6.51µM*	1.7	14.7%	?	-4.1%
CCc1cc(SC#N)cc(C)c1NC(=O)CCl	-6.8	i	-56.3*	16.4µM*	?	23.1µM*
O=C(c1ccc(S(=O)(=O)Nc2ccccc2)cc1)N1CCC1	-6.9	i	7.3	-36.0%	i	14.6µM*
CCCC1=Nc2cc(C(=O)NC3CCCC3)ccc2Sc2ccc(C)cc21	-16.1	·	·	·	·	·
O=C(Nc1ccc(F)cc1)c1cc(S(=O)(=O)N2CCOCC2)cs1	-2.6	i	3.1	-0.5%	i	?
CC1CCCCC1Nc1nc2ccc(Cl)cc2n2cnnc12 (centres undefined)	35.0*	i	4.1	?	i	?
O=C(Nc1nnc(SCC(=O)N2CCCc3ccccc32)s1)c1ccccc1	1.7	?	10.7	0.1%	i	-14.4%
SMILES	DRD3 agonist	KB-V1 MDR tox	D3 antag	MCF10A rereplic	KB-3-1 cytotox	SW480 rereplic
CC(C)Oc1ccc(C(CCNCc2ccc(O)cc2)c2ccccc2)cc1 (centres undefined)	-1.2	18.4µM*	-7.0	?	?	18.0%
COc1ccc(Cc2c(-c3ccc(F)cc3)nc3cc(C)c(Br)c(C)n23)c(C)c1	-2.3	?	0.0	·	i	·
CN1CCc2c(sc(/N=C/c3cc(Cl)ccc3O)c2C#N)C1	20.7	i	-50.3*	?	i	14.4%
Cc1ccc(C)c(C(=O)Nc2cc(C)nn2-c2nc(C)cc(C)n2)c1	-6.6	?	-14.0	?	20.6µM*	8.1%
O=C1c2ccccc2C(=O)C1c1ccc(Cl)cc1	-15.5	?	-1.3	2.9%	i	-2.1%
CCC(=O)Nc1cc2c(cc1C(=O)CC)OCCO2	3.7	20.6µM*	14.1	-2.5%	i	13.9%
CC(C)(C)c1ccccc1OCCCCCNCCO	-25.4	?	-86.3*	?	i	?
Cc1cccc(N2CCN(C(=O)N3CCCCC3)CC2)c1C	-5.9	?	8.8	?	i	-1.7%
CC(=O)NNC(=O)c1cc2sccc2s1	-19.7	i	-16.7	-1.5%	?	-20.6%
O=[N+]([O-])c1cc(Cl)cc(/C=N/NC(=S)Nc2ccc(S(=O)(=O)N3CCOCC3)cc2)c1O	-18.6	i	-53.8*	-2.9%	?	?
COc1ccc2nc(SCc3cccc(C)c3)nc(C)c2c1	3.6	16.4µM*	18.0	?	i	-43.2%
COc1ccc(C(=O)CCC(=O)O)c2ccccc12	-6.9	·	·	1.0%	·	-7.7%
CN(C(=O)CSc1nc2ccccc2c(=O)n1-c1ccc(F)cc1F)C1CCS(=O)(=O)C1 (centres undefined)	4.3	i	1.5	-1.1%	i	0.3%
Cc1cc(NC(=O)COC(=O)CCS(=O)(=O)c2cc(Cl)ccc2Cl)no1	9.5	i	8.8	20.6µM*	i	2.9%
O=C(NCC(c1ccc2c(c1)OCO2)N1CCOCC1)c1c(F)cccc1F (centres undefined)	-11.5	·	·	·	·	·
CC1=C(C#N)C(c2cccnc2)C2=C(CC(c3ccc(Cl)cc3)CC2=O)N1 (centres undefined)	-0.3	i	-13.8	3.5%	i	7.31µM*
O=C(N/N=C/c1ccc([N+](=O)[O-])o1)c1cn(-c2ccccc2)nc1-c1ccccc1	0.7	?	14.5	16.4µM*	i	9.7%
Cc1ccc(CCNC(=O)c2cc3cc4cc(C)ccc4nc3s2)cc1	-2.6	i	·	·	i	·
COc1ccc(OCC(=O)Nc2ccc(NC(=O)c3cccs3)c(OC)c2)cc1	-9.2	i	-3.4	-1.4%	i	-1.5%
Cc1nc2ccc(S(=O)(=O)CCC(=O)Nc3ccc(F)cc3C)cc2s1	1.6	i	·	·	i	·
Cn1c(=S)c2[nH]c(SCC3CCCO3)nc2n(C)c1=O (centres undefined)	2.7	i	0.0	3.5%	?	?
Nc1ncnc(N2CCOCC2)c1N	-3.8	i	-0.7	0.7%	i	20.6µM*
Cc1ccc(C2CC(=O)c3cnc(N4CCN(c5ccccc5)CC4)nc3C2)cc1 (centres undefined)	1.1	5.17µM*	-23.3	12.6%	?	-11.3%
